# Experimental data reported in PubChem BioAssay (NCI).
# This is part of a sample that, as a whole, favours compounds with a hit. Of some 83,000 tested, about 20% had one in any assay.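 Compound tested at a single concentration for 48 hours in 96-well plates; a percent growth value below 10 was scored as active.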 Values without a mark were called inactive. Activity calls are given as the source filed them.
# System: HL-60(TB) leukemia
# Test: NCI-60 one-dose screen, 48 h (100 = growth as untreated, 0 = no growth, -100 = all killed)
# Conditions: 10 µM unless noted
row,SMILES,growth
1,CNc1nc2c(s1)C(c1cc(F)ccc1F)CC(=O)N2 (stereo not given),46.7%
2,CCCCC1CCCC12NC(=O)NC2=O (stereo not given),84.6%
3,C=CCn1c(C)nc2ccc(Nc3nc(Nc4ccc5nc(C)n(CC=C)c5c4)c4ccccc4n3)cc21,-63.2% (active)
4,COc1ccc(O)c(-c2cc(-c3ccccc3)c(C#N)c(=O)[nH]2)c1,112%
5,CC/C=C\C[C@H]1C/C=C2/C(=O)C(Cl)=C[C@@H]2C/C=C\CCCC(=O)O1,-6.91% (active)
6,Nc1nc2c(c(=O)[nH]1)C(c1ccc3c(c1)OCO3)C=C(C(=O)O)N2 (stereo not given),111%
7,O=C(O)c1ccc(NCc2cn(-c3ccc(C(F)(F)F)cc3)nc2-c2ccc(C(=O)O)cc2)cc1,104%
8,CC1(C)C(=NO)C(C)(C)C1=NO,113%
9,O=C(CSc1nnc(Cc2ccccc2Nc2c(Cl)cccc2Cl)n1-c1ccccc1)N1N=C(c2ccc3ccccc3c2)CC1c1ccc(Cl)cc1 (stereo not given),98%
10,CCCCCCCCCC(C)NC(=O)CCl (stereo not given),92.3%
11,CC(C)OCC1CO1 (stereo not given),103%
12,CC(=O)[C@H]1CC[C@H]2[C@@H]3CC[C@H]4CC=CC[C@]4(C)[C@H]3CC[C@]12C,69%
13,Cc1nc2ccccc2c(/C=C/c2ccc(Cl)cc2)c1C(=O)/C=C/c1cccs1,59.5%
14,c1cn2cc(-c3ccc4ncn(C5CCCCC5)c4c3)nc(-c3ccc4c(c3)ncn4C3CCCCC3)c2n1,-42.2% (active)
15,CC1CN(CC(O)c2ccc(Br)cc2)CCO1 (stereo not given),85.4%
